Laboratory results taken from the supplement of paper PMC9925115.
Where a name gives a salt, the structure may show the parent alone.

These compounds were tested on FLX1 + dox-induced PRKAR1A G325D (assay: difference in log2 fold change of viability vs plate median (dox-induced PRKAR1A G325D minus uninduced); higher = compound less effective when PKA is inhibited). Conditions: concentration: not stated (2 or 5 uM); 5 days.
Protocol: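 For each plate a log2 fold change vs the plate median was derived, and the values without dox were subtracted from those with dox, averaged over three biological replicates.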

Row | SMILES | difference in log2 fold change of viability
1 | COc1cccc2cc(-c3nc([C@H]4CC[C@H](C(=O)O)CC4)n4ncnc(N)c34)[nH]c12 | 0.812
2 | Oc1cc(O)cc(/C=C/c2ccc(O)c(O)c2)c1 [Piceatannol] | -0.236
3 | C=CC(=O)Nc1ccc2ncnc(Nc3cccc(Br)c3)c2c1 | -0.936
4 | Cn1cnc2c(F)c(Nc3ccc(Br)cc3Cl)c(C(=O)NOCCO)cc21 [Selumetinib (AZD6244)] | -1.05
5 | COc1ccc(F)c(F)c1C(=O)c1cnc(NC2CCN(S(C)(=O)=O)CC2)nc1N | 0.247
6 | O=C(Nc1cccc(Nc2ncc(Br)c(NCCc3cnc[nH]3)n2)c1)N1CCCC1 | 0.799
7 | COc1ncc(-c2ccc3nccc(-c4ccnnc4)c3c2)cc1NS(=O)(=O)c1ccc(F)cc1F | 0.179
8 | C=CC(=O)Nc1cccc(Nc2nc(Nc3ccc(OCCOC)cc3)ncc2F)c1 | -0.726
9 | O=C(NC(NC(=S)Nc1ccc(F)c([N+](=O)[O-])c1)C(Cl)(Cl)Cl)C(c1ccccc1)c1ccccc1 (stereo not drawn) | 0.101
10 | COc1cc2nccc(Oc3ccc(NC(=O)C4(C(=O)Nc5ccc(F)cc5)CC4)cc3)c2cc1OC [Cabozantinib malate (XL184)] | -0.77
11 | N#Cc1ccc2[nH]c(O)c(-c3ccc(CN4CCOCC4)cn3)c2c1 | 0.199
12 | COc1ccc(S(=O)(=O)N(CCO)c2ccccc2CN(C)C/C=C/c2ccc(Cl)cc2)cc1 [KN-93 Phosphate] | 0.66
13 | CCOc1cc(N2CCC(O)CC2)ccc1Nc1ncc2c(n1)N(C)c1ccccc1C(=O)N2C | 0.697
14 | C[C@@H]1CN(CC(=O)Nc2ccc3c(c2)Cc2cccc(-c4cc(=O)cc(N5CCOCC5)o4)c2S3)C[C@H](C)O1 | -0.0572
15 | COc1cc2c(Nc3ccc(NC(=O)c4ccccc4)cc3)ncnc2cc1OCCCN1CCOCC1 | 0.301
16 | O=C(NC1CCNCC1)c1n[nH]cc1NC(=O)c1c(Cl)cccc1Cl | 0.272
17 | O=S(=O)(c1cccc2cnccc12)N1CCCNCC1 [Fasudil (HA-1077) HCl] | -0.15
18 | Cc1cc(NC(=O)c2cccc(NC(=O)/C=C/CN(C)C)c2)ccc1Nc1nccc(-c2cccnc2)n1 | -0.217
19 | Cn1cc(-c2ccc3ncc(Cc4ccc5ncccc5c4)n3n2)cn1 | -0.0241

Row | SMILES | difference in log2 fold change of viability
20 | CC(C)CC(=O)Nc1n[nH]c2c1CN(C(=O)C1CCN(C)CC1)C2(C)C | 0.243
21 | CC(C)(O)CC(=O)NCCn1ccc2ncnc(Nc3ccc(Oc4cccc(C(F)(F)F)c4)c(Cl)c3)c21 | -0.173
22 | COc1cc(N2CCC(N)CC2)ccc1Nc1ncc(Cl)c(-c2c[nH]c3ccccc23)n1 | 0.0117
23 | Cc1nc(Nc2n[nH]c3c2CN(C(=O)N[C@H](CN(C)C)c2ccccc2)C3(C)C)c2sccc2n1 | 0.871
24 | COc1cc2nccc(Oc3ccc(NC(=O)C4(C(=O)Nc5ccc(F)cc5)CC4)cc3)c2cc1OC | 0.457
25 | CCn1c2ccccc2c2cc(Nc3ccnc(NCCCN4CCOCC4)n3)ccc21 | 0.808
26 | O=C1NC(=O)/C(=C/c2ccc(-c3ccc(F)cc3O)o2)S1 | -0.649
27 | Cn1c(Nc2ccc(C(F)(F)F)cc2)nc2cc(Oc3ccnc(-c4ncc(C(F)(F)F)[nH]4)c3)ccc21 | -0.588
28 | Nc1nc(Nc2ccc(S(N)(=O)=O)cc2)nn1C(=O)c1c(F)cccc1F | 0.0351
29 | Cc1cc(CS(=O)(=O)c2ccccc2)cc(OCc2ccc(CN3CCC[C@@H]3CO)cc2)c1 | 0.461
30 | Cn1cnc2c(F)c(Nc3ccc(Br)cc3F)c(C(=O)NOCCO)cc21 | -1.09
31 | CNc1nc(-c2ccc3c(N)n[nH]c3c2)cc(N2C[C@@H](C(=O)NC3CCCCC3)CC[C@H]2C)n1 | 0.221
32 | CN1CC[C@H](c2c(O)cc(O)c3c(=O)cc(-c4ccccc4Cl)oc23)[C@H](O)C1 [Flavopiridol (Alvocidib)] | 0.251
33 | Fc1cc(-c2cccc3ncc(-c4cnn(C5CCNCC5)c4)nc23)cc(F)c1CN1CCOCC1 | 0.246
34 | CO[C@H]1C[C@@H]2CC[C@@H](C)[C@@](O)(O2)C(=O)C(=O)N2CCCC[C@H]2C(=O)O[C@H]([C@H](C)C[C@@H]2CC[C@@H](OCCO)[C@H](OC)C2)CC(=O)[C@H](C)/C=C(\C)[C@@H](O)[C@@H](OC)C(=O)[C@H](C)C[C@H](C)/C=C/C=C/C=C/1C [Everolimus (RAD001)] | -1.32
35 | O=C(NOCC(O)CO)c1cc(Br)c(F)c(F)c1Nc1ccc(I)cc1F (stereo not drawn) | -1.06
36 | CCOc1ccn(-c2ccc(F)cc2)c(=O)c1C(=O)Nc1ccc(Oc2ccnc(N)c2Cl)c(F)c1 | 0.114
37 | O=S(=O)(NCCNC/C=C/c1ccc(Br)cc1)c1cccc2cnccc12 | -0.243
38 | CNc1nc(Nc2cn(C(C)(C)C#N)nc2C)ncc1C(F)(F)F | 0.145
